Screens deposited in PubChem by The Scripps Research Institute Molecular Screening Center.
hcDAF12 agonist: activators of H. contortus DAF-12 nuclear receptor. HEK293 hcDAF-12 lit1-tk-luc reporter, luminescence; 0% DMSO, 100% Δ7-dafachronic acid. 370,000 tested, 1.4% active. activation, % at 6.8 µM;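 active means activation above the mean of all tested compounds plus 3 SD, cut at about 5.5% in these data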;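 further: 100% = response to 3 µM Δ7-dafachronic acid high control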
hgDAF12 agonist: agonists of H. glycines DAF-12 nuclear receptor. activation, % at 6.8 µM. 370,000 tested, 1.8% active. AID 687014. HEK293 GAL4-hgDAF12 UAS-luciferase reporter, agonist luminescence; normalized to butyrate control;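 active means activation above a cutoff set at the mean of all screened compounds plus 3 SD, cut at about 10% in these data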;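 further: 0% = DMSO wells and 100% = sodium butyrate wells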
DAX1 inh-1: NR0B1 (DAX1) inhibition; HEK293 Gal4-DAX1 luciferase reporter, luminescence; inhibition, % at 6.75 µM; 340,000 tested, 0.99% active; AID 504766;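 active means inhibition above the mean over all tested compounds plus 3 SD, cut at about 4.2% in these data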;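 further: 0% = DAX1-transfected cells with DMSO and 100% = empty-vector control cells with DMSO; inhibition shows as a rise in luminescence from relieved DAX1 repression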
Target sequence (P51843 207-470 limits assumed): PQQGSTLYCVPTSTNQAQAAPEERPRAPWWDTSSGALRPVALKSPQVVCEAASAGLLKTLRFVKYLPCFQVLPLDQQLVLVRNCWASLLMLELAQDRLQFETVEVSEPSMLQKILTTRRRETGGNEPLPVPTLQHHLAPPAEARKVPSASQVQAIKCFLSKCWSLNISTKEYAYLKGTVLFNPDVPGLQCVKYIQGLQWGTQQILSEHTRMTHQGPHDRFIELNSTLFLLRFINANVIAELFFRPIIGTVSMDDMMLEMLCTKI
ssDAF12 agonist: S. stercoralis DAF-12 activation, primary screen; HEK293 ssDAF-12/GRIP1 lit1-tk-luc reporter, luminescence; % of 3 µM dafachronic acid response; activation, % at 6.8 µM; 370,000 tested, 1% active; AID 652126;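 active means activation above the mean over all tested compounds plus 3 SD, cut at about 0.9% in these data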;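 further: 0% = DMSO-only wells and 100% = 3 µM delta7-dafachronic acid wells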
DAX1 inh-2: DAX1 (NR0B1) inhibition, primary screen | 370,000 tested, 1.1% active | inhibition, % at 6.8 µM | HEK293T StAR-luciferase reporter, SF-1/DAX-1 repression relief | AID 652010;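 active means inhibition above the mean over all tested compounds plus 3 SD, cut at about 3.6% in these data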;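 further: 0% = DAX-1 cells with DMSO and 100% = cells lacking DAX-1 with DMSO; higher inhibition means more luminescence from relief of DAX-1 repression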
SMARCA2 activ: SMARCA2 function activation, primary screen | MG213 cells, MMTV-luciferase reporter, dexamethasone, overnight | activation, % at 9.1 µM | 370,000 tested, 1% active; in the data active means activation above about 7.8%;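 further: 0% = vehicle wells and 100% = reference activator wells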
DAX1 inh confirm: confirmation of human DAX1 (NR0B1) inhibitors. shares compounds with DAX1 inh-2. HEK293T StAR-promoter luciferase reporter, SF-1/DAX-1 repression. inhibition, % at 6.8 µM. 2,400 tested, 87% active. AID 652134;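 active means inhibition above the average of every tested compound plus 3 SD, cut at about 3.8% in these data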;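 further: 0% = DAX-1 cells with DMSO and 100% = no DAX-1 control cells with DMSO; active compounds raise luminescence by relieving repression of the StAR reporter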
Target sequence (P51843 whole entry, looked up): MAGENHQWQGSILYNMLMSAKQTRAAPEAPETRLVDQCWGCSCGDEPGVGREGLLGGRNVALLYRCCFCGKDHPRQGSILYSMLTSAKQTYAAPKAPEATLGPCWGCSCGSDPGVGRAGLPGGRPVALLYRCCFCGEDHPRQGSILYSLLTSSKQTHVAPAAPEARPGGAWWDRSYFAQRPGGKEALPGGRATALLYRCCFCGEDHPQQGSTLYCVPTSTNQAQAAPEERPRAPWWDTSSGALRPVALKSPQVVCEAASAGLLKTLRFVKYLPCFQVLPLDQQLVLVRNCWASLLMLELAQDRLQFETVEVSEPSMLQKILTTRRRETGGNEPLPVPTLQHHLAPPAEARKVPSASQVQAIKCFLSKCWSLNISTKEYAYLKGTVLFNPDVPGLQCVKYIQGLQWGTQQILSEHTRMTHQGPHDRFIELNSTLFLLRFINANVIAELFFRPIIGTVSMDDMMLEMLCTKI
SF1 mutant ctr: nonselective inhibitor or artifact in SF-1 mutant DAX1 counter-screen | inhibition, % at 6.8 µM | HEK293 StAR-luciferase, SF-1 AF2 mutant, luminescence | shares compounds with DAX1 inh-2 | 2,400 tested, 78% active | AID 652136;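 active means inhibition above the mean of all tested compounds plus 3 SD, cut at about 3% in these data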;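 further: 0% = DAX-1 transfected cells with DMSO and 100% = cells without DAX-1 with DMSO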
SMARCA2 conf: SMARCA2 activation, confirmation screen; MG213 cells, MMTV-luciferase with dexamethasone, luminescence, overnight; MG213 cells expressing E1A, Rb sequestered; DMSO wells 0%, reference activator 100%; shares compounds with SMARCA2 activ; 3,500 tested, 30% active; activation, % at 9.1 µM;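 active means activation above its plate's cutoff, the mean activation of tested wells plus 3 SD, cut at about 7.9% in these data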
GAL4-VP16 Luc: activates GAL4-VP16 luciferase, flagging SMARCA2 activator hits | activation, % at 9.1 µM | 3,500 tested, 41% active | HEK293 GAL4-VP16 pG5luc reporter, luciferase luminescence; scaled: DMSO wells 0%, SAHA wells 100% | shares compounds with SMARCA2 activ;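 active means activation above the solvent-only control well mean plus 3 SD, averaged across control plates, cut at about 5.2% in these data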
LXRb hcDAF ctr: counter-screen for hcDAF-12 agonists: agonists of human LXR-beta | shares compounds with hcDAF12 agonist | HEK293 Gal4-LXR tk-luc reporter, luminescence, 24 h; normalized: DMSO 0%, positive control 100% | activation, % at 6.8 µM | 3,400 tested, under 10 active | AID 743027;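 active means mean percent activation of the reporter above a cutoff set as the average over tested compounds plus their standard deviation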
hcDAF12 ag: confirmation of H. contortus DAF-12 agonists | HEK293 hcDAF-12 lit1-tk-luc reporter, luminescence; % of Δ7-dafachronic acid response | 3,400 tested, 61% active | shares compounds with hcDAF12 agonist | activation, % at 6.8 µM | AID 743032;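 active means mean activation across triplicate tests above the threshold derived from the earlier primary screen, cut at about 5.5% in these data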;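 further: 0% = DMSO only wells and 100% = 3 µM Δ7-dafachronic acid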
hgDAF12 conf: hgDAF-12 agonism, confirmation assay; 3,300 tested, 80% active; HEK293 GAL4-hgDAF12 luciferase reporter, agonist mode; percent of butyrate response; shares compounds with hgDAF12 agonist; AID 743050; activation, % at 6.8 µM;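 active means mean activation over triplicate wells above the hit cutoff derived from the earlier primary screen, cut at about 11% in these data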;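 further: 0% = DMSO low control and 100% = 2 mM sodium butyrate high control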
LXRb DAF12 ctr: LXR-beta agonism as DAF-12 counter-screen | shares compounds with hgDAF12 agonist | HEK293 Gal4-LXR luciferase reporter, 24 h | activation, % at 6.8 µM | 3,300 tested, under 10 active | AID 743051;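 active means mean activation of the triplicate above a set limit carried over from the primary screen, none filed active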
* = called active by the depositor. Shown are actives, neighbours in structure and some others; about 4.8% of the full set was active somewhere.

What do the screens show for `COc1ccc(-c2cc(-c3ccccc3)n[nH]2)c(O)c1`?
hcDAF12 agonist: 4; hgDAF12 agonist: 16*; DAX1 inh-1: 2; ssDAF12 agonist: 0; DAX1 inh-2: 5.5*; SMARCA2 activ: 4; DAX1 inh confirm: 6.3*; SF1 mutant ctr: 5.5*; hgDAF12 conf: 16*; LXRb DAF12 ctr: 1

What do the screens show for `CN(CC(=O)Nc1ccc(Cl)c(C(F)(F)F)c1)S(=O)(=O)c1cnc[nH]1`?
hcDAF12 agonist: -1; hgDAF12 agonist: -2; DAX1 inh-1: 1; ssDAF12 agonist: -1; DAX1 inh-2: -1; SMARCA2 activ: -3

Results for O=c1c2cc(-c3ccccc3)sc2nc2n1CCC2 ?
hcDAF12 agonist: 4; hgDAF12 agonist: 20*; ssDAF12 agonist: 0; DAX1 inh-2: 5.4*; SMARCA2 activ: 8; DAX1 inh confirm: 15*; SF1 mutant ctr: 7.7*; hgDAF12 conf: 18*; LXRb DAF12 ctr: 1

How did CC(C)C[C@@H]1COc2cc(N3CCC[C@H]3CO)ccc2S(=O)(=O)N1 do in these assays?
hcDAF12 agonist: 1; hgDAF12 agonist: 1; ssDAF12 agonist: -1; DAX1 inh-2: 0; SMARCA2 activ: -4

What do the screens show for `Cc1ccc(-c2nc(Nc3ccccc3)n[nH]2)cc1`?
hcDAF12 agonist: 12*; hgDAF12 agonist: 14*; DAX1 inh-1: 2; ssDAF12 agonist: 1.4*; DAX1 inh-2: 6.2*; SMARCA2 activ: 5; DAX1 inh confirm: 23*; SF1 mutant ctr: 11*; LXRb hcDAF ctr: 2; hcDAF12 ag: 13*; hgDAF12 conf: 22*; LXRb DAF12 ctr: 1

Results for C/C(=N\Nc1nccnc1Cl)c1ccc(Cl)c(Cl)c1 ?
hcDAF12 agonist: 6.3*; hgDAF12 agonist: 17*; DAX1 inh-1: 2; ssDAF12 agonist: 1; DAX1 inh-2: 4.5*; SMARCA2 activ: 7; DAX1 inh confirm: 3; SF1 mutant ctr: 3; hgDAF12 conf: 3; LXRb DAF12 ctr: 0

How did COC(=O)c1sc2nc3c(cc2c1N)CCCC3 do in these assays?
hcDAF12 agonist: 6.5*; hgDAF12 agonist: 25*; DAX1 inh-1: 3; ssDAF12 agonist: 0; DAX1 inh-2: 5.1*; SMARCA2 activ: 4; DAX1 inh confirm: 13*; SF1 mutant ctr: 6.8*; hgDAF12 conf: 18*; LXRb DAF12 ctr: 1

How did O=c1[nH][nH]c2c1[C@H](c1ccc(F)cc1)O[C@H](CCc1ccccc1)C2 do in these assays?
hcDAF12 agonist: 1; hgDAF12 agonist: 1; ssDAF12 agonist: -1; DAX1 inh-2: 1; SMARCA2 activ: -6

How did Cc1ccccc1N1CCN(C2CCCN(C(=O)CCN3CCCO3)C2)CC1 (centres undefined) do in these assays?
hcDAF12 agonist: -2; hgDAF12 agonist: 0; DAX1 inh-1: 0; ssDAF12 agonist: -2; DAX1 inh-2: 1; SMARCA2 activ: -2

How did Cc1ccc(CNC2CCC23CCC(c2ccccc2)CC3)o1 (centres undefined) do in these assays?
hcDAF12 agonist: 0; hgDAF12 agonist: 2; ssDAF12 agonist: -1

What do the screens show for `OC(c1ccc(F)cc1)c1ncc(-c2ccccc2Cl)[nH]1` (centres undefined)?
hcDAF12 agonist: 2; hgDAF12 agonist: 6; ssDAF12 agonist: 0; DAX1 inh-2: 1; SMARCA2 activ: 5

Results for N#C/C(=C/c1ccc(N2CCCCCC2)o1)c1ccc(Cl)cc1 ?
DAX1 inh-1: -1

How did Cc1cccc(C)c1OCc1cc(C(=O)N2CCN(c3ccc(F)cc3)CC2)no1 do in these assays?
hcDAF12 agonist: 5; hgDAF12 agonist: 14*; DAX1 inh-1: 2; ssDAF12 agonist: 0; DAX1 inh-2: 5.9*; SMARCA2 activ: 2; DAX1 inh confirm: 4.5*; SF1 mutant ctr: 3.6*; hgDAF12 conf: 15*; LXRb DAF12 ctr: 1

How did CNc1snc(C)c1C(=O)OC(C)C(=O)Nc1cccc(OC)c1 (centres undefined) do in these assays?
hcDAF12 agonist: -3; hgDAF12 agonist: -1; DAX1 inh-1: 0; ssDAF12 agonist: -2; DAX1 inh-2: -3; SMARCA2 activ: -3

What do the screens show for `Cc1occc1-c1nnc(SC(C)C(=O)Nc2ccccc2F)o1` (centres undefined)?
hcDAF12 agonist: 4; hgDAF12 agonist: 15*; DAX1 inh-1: 0; ssDAF12 agonist: 0; DAX1 inh-2: 10*; SMARCA2 activ: 6; DAX1 inh confirm: 9.5*; SF1 mutant ctr: 7.1*; hgDAF12 conf: 14*; LXRb DAF12 ctr: 0

How did COc1ccc(-c2cc(C)nc3c(-c4ccccc4)cnn23)cc1 do in these assays?
hcDAF12 agonist: 5; hgDAF12 agonist: 14*; DAX1 inh-1: 0; ssDAF12 agonist: 0; DAX1 inh-2: 12*; SMARCA2 activ: 0; DAX1 inh confirm: 15*; SF1 mutant ctr: 7.8*; hgDAF12 conf: 9; LXRb DAF12 ctr: 1
